Screens as filed in PubChem BioAssay.
uPA generation: blocks generation of uPA at the cell surface; cell surface uPA generation assay, qHTS; Potency, µM (titrated, usually from 38.3 µM), inactives show top-dose activity change, negative = inhibition, usual class: inhibitors; 0.31% of 330,000 active; AID 540303; active = well fitted inhibition curve with a large enough effect; inconclusive = small, poorly fitted or top-dose-only effect; inactive = no such curve, though single readings can be large or run the other way; tested in mouse RAW 264.7 cells; note: potency is the fitted concentration of half-maximal effect; % is set by controls: 0 for no effect and ±100 for the full control effect; nearly all actives have a fitted effect of over 55% in size
SW480 rerep: induces DNA re-replication in SW480 colon adenocarcinoma cells. AID 624297. 1.8% of 340,000 active. SW480 DNA re-replication, Hoechst DNA content imaging, 48 h. Potency, µM (titrated, usually from 46.1 µM), for inactives: at the highest dose re-replication activation, hits mostly activators; note: potency is the fitted concentration of half-maximal effect; % of control where 0% means no effect; nearly all actives have a fitted effect of over 55% in size
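Cells (250 per well) received 23 nL compound or DMSO by pin tool and were kept 48 hr at 37 C, 5% CO2. Nuclei were then stained with Hoechst for 40 min and scanned for DNA content.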
Giardia killer: Giardia lamblia killing; Giardia lamblia trophozoite viability; activity change, % at 7.66 µM, hits read low; 0.15% of 340,000 active; in the data active = activity change below about -80%; inconclusive = between about -30% and that limit;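 note: parasites exposed to compound for two days anaerobically before the ATP read; % is set by controls: 0 for no effect and ±100 for the full control effect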
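Each well holds 100 Giardia trophozoites and compound. After two days (48 hrs) at 37 deg C in anaerobic conditions, ATP is quantified by luminescence.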
MCF10A rerep: inducers of DNA re-replication in MCF 10A breast cells. MCF 10A DNA re-replication, Hoechst nuclear intensity, 48 h. Potency, µM (titrated, usually from 46.1 µM), for the others: top-dose activity, positive = re-replication, hits mostly activators. 2.9% of 350,000 active; note: potency is the fitted concentration of half-maximal effect; % of control where 0% means no effect; nearly all actives have a fitted effect of over 50% in size
* marks the source's active call; other numbers are inactive results; u = inconclusive; x = no result given; [ ] = another dose, or the depositor's remark. An excerpt weighted towards active compounds, which were near 4.3% of everything screened. Unless noted, calls come from the whole dose curve; as a rule, active = well fitted activation curve with a large enough effect; inconclusive = small, poorly fitted or top-dose-only effect; inactive = no such curve, though single readings can be large or run the other way.

SMILES	uPA generation	SW480 rerep	Giardia killer	MCF10A rerep
COc1cc(OC)cc(-c2nnc(NC(=O)CCS(=O)(=O)c3ccc(F)cc3)o2)c1	-9%	u	12	u
COc1cccc(C(C[N+](=O)[O-])c2c(C)[nH]n(-c3ccccc3)c2=O)c1 (stereo unspecified)	1%	u	2	18%
CC(C)C(=O)Nc1cccc(COc2ccccc2CN(Cc2ccccc2)C(=O)OC(C)(C)C)c1	-8%	u	-21	12µM*
C/C(CCc1ccco1)=N/NC(=O)CCC(=O)Nc1cccc(Cl)c1	3%	-5%	14	-1%
CCn1c(C(=O)N2CCC(Cc3ccccc3)CC2)cc2sccc21	x	1%	5	21µM*
CC1CCCC(NC(=O)NC(=O)COC(=O)c2ccc(O)cc2O)C1C (stereo unspecified)	12%	1%	0	15%
Cc1ccc(Cl)cc1N1CCN(S(=O)(=O)c2ccc3c(c2)NC(=O)C(C)C(=O)N3)CC1 (stereo unspecified)	15%	9%	33	18µM*
O=C(c1ccc(N2CCCC2)c([N+](=O)[O-])c1)N1CCN(S(=O)(=O)c2ccccc2)CC1	1%	-10%	5	4%
Cc1ccc(C(=O)CSc2nnc(-c3ccc4[nH]c(C)c(C)c4c3)o2)cc1C	7%	1%	3	-1%
CN1CCN(c2nc(-c3ccccc3)c3cc(Cl)ccc3n2)CC1	-5%	7.9µM*	-13	4µM*
C=C1CCC(O)C2(C)CCC3C(C)C(=O)OC3C12O (stereo unspecified)	-1%	-10%	-7	-2%
CCN(CC)c1ccc(/C=C/c2cc(-c3ccccc3)c3ccccc3n2)cc1	-7%	15µM*	-19	u
CCOc1ccccc1N1CCN(C(=O)c2ccccc2)CC1	-1%	-8%	1	-1%
CCN(CC)c1ccc(NC(=O)c2ccco2)cc1	x	-5%	-30	1%
Cc1cc(C(=O)N/N=C/c2ccco2)c2ccccc2n1	-7%	u	-19	u
COc1ccc(NC(=O)c2ccc(C)cc2)cc1	10µM*	-13%	-23	-5%
CC(=O)c1ccccc1NC(=O)COC(=O)C1=NN(c2ccccc2)C(=O)CC1	1%	-88%	5	-26%
COC(F)(F)C(Cl)Cl	x	2%	x	-5%
O=C(c1ccco1)N1CCCN(C(=O)c2ccco2)CC1	x	-13%	8	6%
COc1ccc(OCCN(C)C(=O)c2cccc(S(=O)(=O)N(C)c3ccccc3)c2)cc1	0%	-6%	-2	u
CCCCC/C(C=O)=C/c1ccccc1	x	2%	x	0%
CCCc1cc(=O)oc2c3c(cc(OCC(=O)NCCN4CCOCC4)c12)OC(C)(C)CC3	7%	-8%	2	-8%
CC1(C)OC(C)(C)/C(=C\c2ccccc2[N+](=O)[O-])C1=O	-10%	3%	11	-6%
O=C(c1cccn2c(=O)c3ccccc3nc12)N1CCN(Cc2ccc3c(c2)OCO3)CC1	x	-1%	4	28%
CC(C)CN(C(=O)CC1CCCC1)c1c(N)n(Cc2ccccc2)c(=O)[nH]c1=O	0%	-56%	11	-9%
SMILES	uPA generation	SW480 rerep	Giardia killer	MCF10A rerep
COc1ccc(C(=O)COC(=O)Cc2n[nH]c(=O)c3ccccc23)c(OC)c1	-7%	1%	-30	5%
CCCN(CC(=O)Nc1ccccc1C)C(=O)C1CC(=O)N(c2ccc(CC)cc2)C1 (stereo unspecified)	4%	1%	4	-3%
CCOC(=O)N(NC(=O)C(O)(c1ccccc1)c1ccccc1)c1ccccc1	4%	2.9µM*	-18	4%
O=C1C=CC(=O)N1c1ccccc1N1C(=O)C=CC1=O	-19%	2.3µM*	7	u
O=C(Nc1cccc2cccnc12)c1ccc(Cl)cc1	-2%	-2%	4	-4%
NS(=O)(=O)c1ccc(NC(=O)/C=C/c2ccc3c(c2)OCO3)cc1	-3%	6.5µM*	-6	18µM*
CC(=O)N1CCN(CCS(=O)(=O)c2cc(Cl)ccc2Cl)CC1	-11%	u	19	15µM*
O=C(Nc1ccc(N2CCN(C(=O)c3cccs3)CC2)cc1)c1ccccc1Cl	-4%	23µM*	3	u
CCOC(=O)N1CCN(C(=O)c2ccc3c(c2)N(C)C(=O)/C(=C\c2ccc(OCC)c(OC)c2)S3)CC1	-11%	10µM*	-6	u
CSc1nc(SCC(=O)NC(c2ccccc2)c2ccccc2)c2c3c(sc2n1)CN(C)CC3	4%	5.8µM*	20	5.2µM*
COc1ccc(/C=N/Nc2nc(Nc3ccccc3)nc(N3CCCC3)n2)cc1[N+](=O)[O-]	5%	18µM*	6	u
FC(F)(F)c1nc(-c2cccs2)ncc1-c1nnnn1-c1ccc(Cl)cc1	-9%	6%	-1	6.5µM*
O=[N+]([O-])c1ccc(Cc2cncc(O)c2)cc1	-5%	-6%	-15	5%
O=C(NCC1CCCO1)C(Cc1ccccc1)N1C(=O)C2C3C=CC(C4CC34)C2C1=O (stereo unspecified)	-4%	u	10	15µM*
CCN1c2ccccc2NC2N=C(OC)C(c3ccccc3)C21 (stereo unspecified)	u	16µM*	-5	u
O=C(c1ccc([N+](=O)[O-])o1)N1CCCCCC1	-17%	u	-91*	3%
CCN(c1ccccc1)S(=O)(=O)c1cc(NC(=O)CN2CCN(C)CC2)ccc1Cl	-3%	u	2	6%
Cc1cc(CN2CCC(N3CCC(C(=O)NC4CC4)CC3)CC2)cc(C)c1O	-3%	12%	3	13%
Cc1ccc(S(=O)(=O)N2CCN(c3nc(-c4ccc(C)s4)nc4ccccc34)CC2)cc1	x	x	-3	x
CCOc1cc(/C=N/Nc2nc(N3CCCCC3)nc(N3CCCCC3)n2)ccc1OC(=O)c1ccco1	13µM*	138%	-14	u
CCCCCC/C=C/c1ccc(C2C3C=CCC(C)C3C(=O)N2Cc2ccccc2)c(F)c1 (stereo unspecified)	x	x	26	x
Nc1cc2nn(-c3ccccc3)nc2cc1Cl	-10%	u	3	18µM*
CC(=O)COc1cccc2ccc(/C=C/c3ccc(Br)s3)nc12	9%	11%	17	18µM*
NC(=O)COC(=O)CSc1ccc2ccccc2c1	2%	11%[1.84 µM]	4	14%
COc1cc(/C=N/NC(=O)c2nc(-c3ccccc3)n(-c3ccccc3)n2)ccc1O	-1%	-12%	-17	-2%
CCn1c(=O)c(C(=O)NNC(=O)c2cccc(Cl)c2)c(O)c2ccccc21	-4%	u	15	23µM*
Cc1ccc(C)c(S(=O)(=O)N2CCCC2CNC(=O)C(=O)NCCc2ccco2)c1 (stereo unspecified)	-8%	-441%	24	u
c1ccc2c(Nc3nc(N4CCOCC4)c4ccccc4n3)cccc2c1	12%	u	6	18µM*
Cc1[nH]c2ccc(-c3nnc(SCC(=O)c4ccccc4F)o3)cc2c1C	8%	4%	7	16µM*
